Test [1] in a line: ATG_PBREM_CIS: Attagene CIS-FACTORIAL HepG2 Assay for human Phenobarbital-responsive Enhancer Module (PBREM) (AID 2282955). The note with it: HepG2 PBREM cis-reporter, Attagene multiplexed transcription; actives raise or lower the signal. The method, boiled down:
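Cells were transfected with cis-element reporter units and treated for 24 h, after which RNA was extracted and reporter transcripts measured by RT-PCR and capillary electrophoresis.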

Test [2] has as its target Paired box protein Pax-6 (Homo sapiens) (UniProt P26367). The experiment in a line: ATG_Pax6_CIS: Attagene CIS-FACTORIAL HepG2 Assay for human Paired Box 6 (PAX6) (AID 2282956). Particulars: HepG2 CIS-FACTORIAL PAX6 reporter transcription, RNA readout; actives raise or lower the signal. Put shortly: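 Values derive from bidirectional curve fitting of reporter mRNA signal relative to DMSO. HepG2 cells bearing transfected cis-regulated MRTUs were exposed for 24 h; transcripts were read by RT-PCR and capillary electrophoresis.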

The nature of test [3]: ATG_PXRE_CIS: Attagene CIS-FACTORIAL HepG2 Assay for human Pregnane X Receptor Element (PXRE) (AID 2282957). The note with it: HepG2 Attagene CIS-FACTORIAL PXRE reporter, mRNA; actives raise or lower the signal. The method, boiled down: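 Read-out: fluorescence of reporter-specific RT-PCR products resolved by capillary electrophoresis, fitted bidirectionally relative to DMSO. Human HepG2 liver cells carried transfected cis-promoter reporter units and were exposed to chemicals for 24 h.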

Test [4] can be described thus: ATG_RORE_CIS: Attagene CIS-FACTORIAL HepG2 Assay for human RAR-related Orphan Receptor Element (RORE) (AID 2282959). Particulars: HepG2 Attagene cis-factorial RORE reporter, mRNA; actives raise or lower the signal. The method, boiled down: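 Endogenous factor activity at a cis response element is read as reporter transcript levels in HepG2 cells, 24 h post-dose. Transcripts are quantified by RT-PCR with capillary electrophoresis, and data fitted in both directions against DMSO.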

The nature of test [5]: ATG_Sox_CIS: Attagene CIS-FACTORIAL HepG2 Assay for human SRY-box transcription factor (SOX) (AID 2282960). Particulars: HepG2 Attagene cis-factorial SOX reporter, mRNA; actives raise or lower the signal. Put shortly: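 Measures mRNA induction of a SOX1-associated reporter in HepG2 after 24 h dosing. Fluorescently labelled RT-PCR fragments are separated by capillary electrophoresis, and gain or loss relative to DMSO control is fitted.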

Test [6] deals with Transcription factor Sp1 (Homo sapiens) (UniProt P08047). The test is described as follows: ATG_Sp1_CIS: Attagene CIS-FACTORIAL HepG2 Assay for human Specificity Protein 1 (Sp1) (AID 2282961). Particulars: HepG2 Sp1 cis-reporter transcription, actives raise or lower the signal. Put shortly:
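Cells: HepG2, transiently transfected with cis-regulated multiplexed reporters. Exposure: 24 h. Detection: reporter transcripts amplified, fluorescently labeled, restriction-digested and sized by capillary electrophoresis. Analysis: bidirectional fit relative to DMSO.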

The nature of test [7]: ATG_SREBP_CIS: Attagene CIS-FACTORIAL HepG2 Assay for human Sterol Regulatory Element Binding (SREBP) (AID 2282962). The note with it: HepG2 Attagene cis-factorial SREBP reporter, mRNA; actives raise or lower the signal. The method, boiled down: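 Values derive from bidirectional curve fitting with DMSO as baseline. The underlying measurement is reporter mRNA from cis-element-regulated units in transiently transfected HepG2, quantified by RT-PCR and capillary electrophoresis after 24 h exposure.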

The target of test [8] is Signal transducer and activator of transcription 3 (Homo sapiens) (UniProt P40763). The experiment in a line: ATG_STAT3_CIS: Attagene CIS-FACTORIAL HepG2 Assay for human Signal Transducer and Activator of Transcription 3 (STAT3) (AID 2282963). The note with it: HepG2, Attagene cis-factorial STAT3 reporter transcription; actives raise or lower the signal. The method, boiled down:
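Readout: fluorescent reporter mRNA fragments resolved by capillary electrophoresis. Setup: HepG2 transfected with MRTUs reporting endogenous transcription-factor activity, dosed 24 h. Gain or loss of signal fitted bidirectionally against DMSO control.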

A short description of test [9]: ATG_TA_CIS: Attagene CIS-FACTORIAL HepG2 Assay for human TA Basal Promoter (AID 2282964). The note with it: HepG2 Attagene CIS-factorial TA basal promoter reporter; actives raise or lower the signal. Put shortly:
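Fluorescence from labelled RT-PCR reporter fragments, separated by capillary electrophoresis, gives the signal. Cells: HepG2 transiently carrying multiple reporter units, 24 h chemical dosing. Gain or loss relative to DMSO.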

A short description of test [10]: ATG_PPRE_CIS: Attagene CIS-FACTORIAL HepG2 Assay for human Peroxisome Proliferator-activated Response Element (PPRE) (AID 2282958). The note with it: HepG2 PPRE cis-element reporter, Attagene transcription factor profiling; actives raise or lower the signal. The method, boiled down: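 In this cell-based multiplex, a PPRE cis element drives a reporter sequence in transiently transfected HepG2 cells. Following 24 h treatment, labeled cDNA amplicons are sized and quantified by capillary electrophoresis, with DMSO defining baseline.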

Structures are written as SMILES. The source made the active and inactive calls. Rule for the calls: active = hit-call score of the fitted dose curve at least 0.9, where 1 is the maximum; inactive = score below 0.9.

Chain of Paired box protein Pax-6 (Homo sapiens) (P26367 whole entry, looked up): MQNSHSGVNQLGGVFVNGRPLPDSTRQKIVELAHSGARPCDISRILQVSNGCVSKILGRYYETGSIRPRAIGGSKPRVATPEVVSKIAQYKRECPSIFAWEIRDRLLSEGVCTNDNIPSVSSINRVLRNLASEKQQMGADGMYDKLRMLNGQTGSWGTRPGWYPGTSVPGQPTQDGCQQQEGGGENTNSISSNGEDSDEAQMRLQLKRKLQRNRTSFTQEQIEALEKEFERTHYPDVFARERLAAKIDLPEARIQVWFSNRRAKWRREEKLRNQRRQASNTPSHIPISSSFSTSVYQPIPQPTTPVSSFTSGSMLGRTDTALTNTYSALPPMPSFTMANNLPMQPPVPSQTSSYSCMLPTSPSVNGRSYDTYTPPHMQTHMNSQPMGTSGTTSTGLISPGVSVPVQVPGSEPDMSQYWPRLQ
Chain of Transcription factor Sp1 (Homo sapiens) (P08047 whole entry, looked up): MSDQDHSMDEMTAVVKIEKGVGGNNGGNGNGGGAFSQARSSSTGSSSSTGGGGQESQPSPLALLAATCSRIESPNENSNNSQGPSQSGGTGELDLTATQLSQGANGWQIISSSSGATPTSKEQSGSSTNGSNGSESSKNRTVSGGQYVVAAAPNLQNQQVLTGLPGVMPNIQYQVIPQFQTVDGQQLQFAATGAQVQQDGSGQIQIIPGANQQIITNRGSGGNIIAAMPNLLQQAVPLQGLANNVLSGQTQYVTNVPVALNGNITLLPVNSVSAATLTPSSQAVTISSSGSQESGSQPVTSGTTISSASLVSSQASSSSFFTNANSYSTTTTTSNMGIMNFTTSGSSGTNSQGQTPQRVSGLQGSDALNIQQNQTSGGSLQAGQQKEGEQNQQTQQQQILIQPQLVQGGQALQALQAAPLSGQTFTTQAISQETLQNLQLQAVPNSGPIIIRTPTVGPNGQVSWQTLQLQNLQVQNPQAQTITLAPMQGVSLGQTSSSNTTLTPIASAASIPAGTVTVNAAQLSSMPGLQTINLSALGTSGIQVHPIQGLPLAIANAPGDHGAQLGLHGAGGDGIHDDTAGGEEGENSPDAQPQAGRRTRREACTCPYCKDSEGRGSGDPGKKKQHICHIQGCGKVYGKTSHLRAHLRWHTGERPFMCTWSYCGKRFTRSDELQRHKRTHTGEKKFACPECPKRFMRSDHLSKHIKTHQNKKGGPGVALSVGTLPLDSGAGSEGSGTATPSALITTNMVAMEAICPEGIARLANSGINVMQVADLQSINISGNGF
Chain of Signal transducer and activator of transcription 3 (Homo sapiens) (P40763 whole entry, looked up, the tested form may be a part): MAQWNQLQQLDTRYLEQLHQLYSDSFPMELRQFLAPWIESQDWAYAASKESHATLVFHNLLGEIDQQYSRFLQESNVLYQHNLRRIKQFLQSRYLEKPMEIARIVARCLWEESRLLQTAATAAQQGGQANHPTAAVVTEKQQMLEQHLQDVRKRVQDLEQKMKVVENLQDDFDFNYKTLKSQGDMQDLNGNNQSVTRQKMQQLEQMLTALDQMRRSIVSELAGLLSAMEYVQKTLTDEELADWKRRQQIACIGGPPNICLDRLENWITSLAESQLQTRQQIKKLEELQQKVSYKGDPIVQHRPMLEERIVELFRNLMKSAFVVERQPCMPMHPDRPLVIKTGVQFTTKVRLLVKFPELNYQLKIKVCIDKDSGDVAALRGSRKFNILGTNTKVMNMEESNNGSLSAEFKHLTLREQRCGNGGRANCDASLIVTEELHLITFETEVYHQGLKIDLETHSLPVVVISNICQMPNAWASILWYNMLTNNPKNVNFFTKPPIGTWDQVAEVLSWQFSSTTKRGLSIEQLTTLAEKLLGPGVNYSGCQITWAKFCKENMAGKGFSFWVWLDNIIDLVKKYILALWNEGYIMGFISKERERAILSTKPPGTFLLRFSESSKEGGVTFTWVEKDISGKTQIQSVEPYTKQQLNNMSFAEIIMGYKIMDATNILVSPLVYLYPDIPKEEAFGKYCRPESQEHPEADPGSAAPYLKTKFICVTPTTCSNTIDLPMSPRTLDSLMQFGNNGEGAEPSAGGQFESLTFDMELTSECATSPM

Broadly, the AC50 is the concentration at which the activity in the assay is half-maximal. In the case of `CC(=O)CCC(=O)O`, the outcome in [1], in [2], in [4], in test [5], in [6] and in [7] was inactive. Also, the call in [8] and in [9] was inactive. The AC50 in [3] was 63.8 µM (active).
For `CCCC[N+](C)(CCCC)CCCC`, the result in test [1], in [2], in test [3], in [4], in test [5] and in test [6] was inactive. Besides, the molecule was called inactive in [7], in test [8] and in test [9].
Regarding `CN(C)c1ccc(C=O)cc1`, the result in [1], in test [2], in test [3], in test [4], in test [5] and in test [6] was inactive. The molecule was called inactive in test [7], in [8] and in test [9].
On to `C[N+](C)(C)CCO`, for which the result in test [1], in [2], in test [3], in [4], in test [5] and in test [6] was inactive. Also, the outcome in test [7], in test [8] and in test [9] was inactive.
Take `O=c1cc(-c2ccc(O)cc2)oc2cc(O)cc(O)c12`: the result in [1], in test [5], in test [6], in test [7], in test [8] and in [9] was inactive. In addition, the AC50 in test [2] is 21.7 µM (active); in test [3], 14 µM (active); in test [10], 26.7 µM (active).
In the case of `CC1(C)[C@H](C=C(Cl)Cl)[C@H]1C(=O)OCc1cccc(Oc2ccccc2)c1`, the outcome in test [1], in [2], in test [4], in test [5], in test [6] and in test [7] was inactive. For the same molecule, the outcome in test [8] and in test [9] was inactive. Further, the concentration at half-maximal activity (AC50) in test [3] was 3.1 µM (active).
In the case of `c1coc(CNc2ncnc3nc[nH]c23)c1`, the outcome in [1], in [2], in test [4], in test [5], in [6] and in [7] was inactive. Also, the molecule was called inactive in test [8] and in test [9]. Further, the AC50 in test [3] is 44 µM (active).
With `CNC(=C[N+](=O)[O-])NCCSCc1ccc(CN(C)C)o1`, the result in test [1], in [2], in test [3], in test [4], in test [5] and in test [6] was inactive. The call in test [7], in [8] and in [9] was inactive.
Regarding `N=C1N=C(N)c2ccccc21`, the outcome in test [1], in test [2], in [3], in [4], in test [5] and in test [6] was inactive. For the same molecule, the call in test [7], in [8] and in test [9] was inactive.
For the molecule `CCOC(=O)COC(=O)c1ccccc1C(=O)OCC`, the outcome in test [1], in test [2], in test [4], in test [5], in test [6] and in test [7] was inactive. For the same molecule, the result in [8] and in test [9] was inactive. Moreover, in test [3], the concentration at half-maximal activity (AC50) was 50.1 µM (active).
Regarding `CC(C)Cc1ccc(C(C)C(=O)O)cc1` (stereo not drawn), the result in test [1], in test [2], in test [3], in test [4], in [5] and in test [6] was inactive. Besides, the call in test [7], in [8] and in test [9] was inactive.
Take `CC(=O)OC/C=C(C)/C=C/C=C(C)/C=C/C1=C(C)CCCC1(C)C`: the outcome in test [1], in test [4], in test [8] and in [9] was inactive. Besides, the AC50 is 72.2 µM (active) in test [2]; 0.426 µM (active) in test [3]; 138 µM (active) in test [5]; 172 µM (active) in test [6]; 100 µM (active) in test [7].
For the molecule `CC1=CC(C)C(C=O)C(C)C1` (stereo not drawn) (tested in a mixture with another compound), the outcome in [1], in [2], in [4], in test [5], in test [6] and in [7] was inactive. In addition, the molecule was called inactive in test [8] and in [9]. The AC50 in test [3] is 15.9 µM (active).
As to `[Cl][Dy]([Cl])[Cl]`, the outcome in test [1], in test [2], in test [3], in test [4], in test [5] and in [6] was inactive. The outcome in test [7], in test [8] and in test [9] was inactive.
Turning to `CC(=O)CCC=C(C)CCC=C(C)C`, the outcome in test [1], in test [2], in test [4], in test [5], in [6] and in test [7] was inactive. Further, the molecule was classed as inactive in [8] and in [9]. Also, the AC50 in test [3] is 6.98 µM (active).
In the case of `CCCCCCOC(C)=O`, the result in test [1], in test [2], in [3], in [10], in [5] and in [6] was inactive. For the same molecule, the molecule was called inactive in test [7], in test [8] and in [9].
Regarding `CC(CO)c1ccccc1` (stereo not drawn), the outcome in test [1], in test [2], in test [3], in test [4], in test [5] and in test [6] was inactive. For the same molecule, the outcome in test [7], in [8] and in test [9] was inactive.

These data come from PubChem BioAssay (EPA / NIEHS).
